From PubChem BioAssay (NCATS)
Records with an inconclusive call do not appear. A call without a number means that no potency is given here. Unmarked numbers belong to inactive results. Activity calls are given as the source filed them. The call rests on the fitted dose curve; in most records, active means well fitted curve in the direction sought with a large enough effect; inconclusive means small, poorly fitted or top-dose-only effect, or another doubt; inactive means no such curve, though single readings can be large; an effect the other way counts as inactive or inconclusive.

Experiments:
CRL-7250 = normal cell line; assay: Cytotoxic Profiling of Annotated Libraries Using Quantitative High-Throughput Screening (AID 1296008); details: Five cell lines viability, CellTiter-Glo ATP luminescence, 48-72 h; max response: hits give low values; further: nearly all actives have a fitted effect of over 60% in size; further: potency means the concentration at half of the fitted maximal effect
In short: (§1)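 Compounds were pin-transferred onto cells and incubated 48 or 72 hr at 37 degree Celsius, 95% humidity. CellTiter-Glo was added, plates sat 10 min at room temperature, then ATP-coupled luminescence was imaged as the viability read-out.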

HEK293 = assay: as above; details: Five cell lines viability, CellTiter-Glo ATP luminescence, 48-72 h; max response: hits give low values
In short: as §1

HaCat [1] = assay: as above; details: Five cell lines viability, CellTiter-Glo ATP luminescence, 48-72 h; max response: hits give low values
In short: as §1

KB-3-1 = assay: as above; details: Five cell lines viability, CellTiter-Glo ATP luminescence, 48-72 h; max response: hits give low values
In short: as §1

NIH3T3 [2] = assay: as above; details: Five cell lines viability, CellTiter-Glo ATP luminescence, 48-72 h; max response: hits give low values
In short: as §1

NIH3T3 [3] = assay: qHTS assay to identify novel small-molecules to repurpose for Merkel cell carcinoma treatment (AID 1296009); details: MCC and control cell lines, CellTiter-Glo viability, 72 h; at 44.8 µM (top of the series) unless noted; further: nearly all actives have a fitted effect of over 60% in size
In short: (§2)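 Viability readout: ATP luminescence (CellTiter-Glo) after 72 hr drug exposure at 37 degree celsius. Dose-response format was 8 points for NPC and 11 points for MIPE; data normalized to in-plate controls.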

C33A = assay: Primary qHTS to identify gynecologic anti-cancer compounds using libraries of approved drugs and bioactive compounds (AID 1345084); details: Gynecologic cancer cell panel viability, ATPlite luminescence, 48 h; series mostly up to 57.5 µM; further: nearly all actives have a fitted effect of over 55% in size
In short: (§3)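 Cytotoxicity screen measuring ATP content by luciferase luminescence. Each compound is applied at five concentrations for 48 h at 37 C with 5% CO2.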

CASKI = assay: as above; details: Gynecologic cancer cell panel viability, ATPlite luminescence, 48 h; series mostly up to 57.5 µM
In short: as §3

Es-2 = assay: as above; details: Gynecologic cancer cell panel viability, ATPlite luminescence, 48 h; series mostly up to 57.5 µM
In short: as §3

HeLa = assay: as above; details: Gynecologic cancer cell panel viability, ATPlite luminescence, 48 h; series mostly up to 57.5 µM
In short: as §3

Hek293T = assay: as above; details: Gynecologic cancer cell panel viability, ATPlite luminescence, 48 h, control line for the selectivity index; series mostly up to 57.5 µM
In short: as §3

JEG-3 = assay: as above; details: Gynecologic cancer cell panel viability, ATPlite luminescence, 48 h; series mostly up to 57.5 µM
In short: as §3

CAOV3 = assay: as above; details: Gynecologic cancer cell panel viability, ATPlite luminescence, 48 h; series mostly up to 57.5 µM
In short: as §3

HACAT [4] = assay: qHTS assay to identify novel small-molecules to repurpose for Merkel cell carcinoma treatment (AID 1296009); details: MCC and control cell lines, CellTiter-Glo viability, 72 h; at 44.8 µM (top of the series) unless noted; further: nearly all actives have a fitted effect of over 60% in size
In short: as §2

SMILES: C/C=C/C1OC2=C(C(=O)OC2(C)O)C(O)C1O (centres undefined)
- max response (CRL-7250): -6.2%
- max response (HEK293): -1.4%
- max response (HaCat [1]): 2.04%
- max response (KB-3-1): -1.78%
- outcome (NIH3T3 [2]): inactive
- outcome (NIH3T3 [3]): inactive
- Potency (C33A): inactive
- outcome (CASKI): inactive
- Potency (Es-2): inactive
- Potency (HeLa): inactive
- Potency (Hek293T): inactive
- Potency (JEG-3): inactive

SMILES: COc1cc2c(cc1OC)N1C(=O)C[C@@]34C=CC[N@+]5([O-])CC[C@H]2[C@H](CC3)[C@@]145
- max response (CRL-7250): -5.36%
- max response (HEK293): -9.63%
- max response (HaCat [1]): -4.24%
- max response (KB-3-1): 1.95%
- outcome (NIH3T3 [2]): inactive
- outcome (NIH3T3 [3]): inactive
- Potency (C33A): inactive
- outcome (CASKI): inactive
- Potency (Es-2): inactive
- Potency (HeLa): inactive
- Potency (Hek293T): inactive
- Potency (JEG-3): inactive

SMILES: O=C(/C=C/N1C[C@@H]2C[C@@H]1CN2c1ccccn1)c1ccccc1O
- outcome (CRL-7250): inactive
- max response (HEK293): 4.78%
- max response (HaCat [1]): 3.55%
- outcome (KB-3-1): inactive
- outcome (NIH3T3 [2]): inactive
- Potency (C33A): inactive
- Potency (CAOV3): inactive
- outcome (CASKI): inactive
- Potency (Es-2): inactive
- Potency (HeLa): inactive
- Potency (Hek293T): inactive
- Potency (JEG-3): inactive

SMILES: CC(NC(=O)CC(=O)O)C(=O)Nc1ccccc1C(N)=O (centres undefined)
- max response (CRL-7250): -2.72%
- max response (HEK293): 2.48%
- max response (HaCat [1]): -2.92%
- max response (KB-3-1): 3.19%
- outcome (NIH3T3 [2]): inactive
- outcome (NIH3T3 [3]): inactive
- Potency (C33A): inactive
- Potency (CAOV3): inactive
- Potency (Es-2): inactive
- Potency (HeLa): inactive
- Potency (Hek293T): inactive
- Potency (JEG-3): inactive

SMILES: CC1(C)CC[C@]2(C(=O)O)CC[C@]3(C)C(=CCC4[C@@]5(C)C[C@@H](O)[C@H](O)[C@](C)(CO)C5CC[C@]43C)[C@@H]2[C@@H]1O (some centres undefined)
- outcome (CRL-7250): inactive
- Potency (HEK293): 7.96 µM (active)
- max response (HaCat [1]): 1.54%
- max response (KB-3-1): -5.13%
- outcome (NIH3T3 [2]): inactive
- outcome (NIH3T3 [3]): inactive [at 17.4 µM]
- outcome (CASKI): inactive
- Potency (Hek293T): inactive

SMILES: CC(=O)Nc1cccc2c1c(Sc1ccc(Cl)cc1)c(C)n2CC(=O)O
- max response (CRL-7250): -5.82%
- max response (HEK293): 1.56%
- max response (HaCat [1]): -2.39%
- max response (KB-3-1): -3.16%
- outcome (NIH3T3 [2]): inactive
- outcome (NIH3T3 [3]): inactive
- Potency (Es-2): inactive
- Potency (JEG-3): inactive

SMILES: CC1=C2C(=O)C=C(CO[C@@H]3O[C@H](CO)[C@@H](O)[C@H](O)[C@H]3O)[C@@H]2[C@H]2OC(=O)[C@H](C)[C@@H]2CC1
- max response (CRL-7250): -4.79%
- max response (HEK293): 3.74%
- max response (HaCat [1]): 4.93%
- max response (KB-3-1): 0.664%
- outcome (NIH3T3 [2]): inactive
- outcome (NIH3T3 [3]): inactive [at 17.4 µM]
- Potency (C33A): inactive
- outcome (CASKI): inactive
- Potency (Es-2): inactive
- Potency (HeLa): inactive
- Potency (Hek293T): inactive
- Potency (JEG-3): inactive

SMILES: Nc1nc2c(nc(Sc3ccc(Cl)cc3)n2[C@@H]2O[C@@H]3COP(=O)(O)O[C@H]3[C@H]2O)c(=O)[nH]1
- max response (CRL-7250): 1.71%
- max response (HEK293): 1.54%
- max response (HaCat [1]): -3.37%
- outcome (KB-3-1): inactive
- outcome (NIH3T3 [2]): inactive
- Potency (C33A): inactive
- Potency (CAOV3): inactive
- outcome (CASKI): inactive
- Potency (Es-2): inactive
- Potency (HeLa): inactive
- Potency (Hek293T): inactive
- Potency (JEG-3): inactive

SMILES: C/C(=C\C(=O)C(C)C1CCC2C3=C(CCC21C)C1(C)CCC(=O)C(C)(C)C1(O)CC3)C(C)(C)O (centres undefined)
- max response (CRL-7250): 3.05%
- max response (HEK293): -15.6%
- max response (HaCat [1]): 1.49%
- max response (KB-3-1): -3.74%
- outcome (NIH3T3 [2]): inactive
- Potency (C33A): inactive
- outcome (CASKI): inactive
- Potency (Es-2): inactive
- Potency (HeLa): inactive
- Potency (Hek293T): inactive
- Potency (JEG-3): inactive

SMILES: O=S(=O)(O)c1ccc(Nc2ncnc3c2ncn3[C@@H]2O[C@H](CO)[C@@H](O)[C@H]2O)cc1
- outcome (CRL-7250): inactive
- max response (HEK293): -6.97%
- max response (HaCat [1]): -25.7%
- outcome (KB-3-1): inactive
- outcome (NIH3T3 [2]): inactive
- outcome (NIH3T3 [3]): inactive
- Potency (C33A): inactive
- outcome (CASKI): inactive
- Potency (Es-2): inactive
- Potency (HeLa): inactive
- Potency (Hek293T): inactive
- Potency (JEG-3): inactive

SMILES: FC(F)(F)c1nnc2c(Sc3ccccc3)nc3ccc(Cl)cc3n12
- Potency (CRL-7250): 3.66 µM (active)
- Potency (HEK293): 5.8 µM (active)
- Potency (HaCat [1]): 4.61 µM (active)
- Potency (KB-3-1): 5.17 µM (active)
- outcome (NIH3T3 [2]): inactive
- outcome (NIH3T3 [3]): inactive
- Potency (C33A): inactive
- outcome (CASKI): inactive
- Potency (HeLa): inactive
- Potency (Hek293T): inactive
- Potency (JEG-3): inactive

SMILES: Cc1occc1C(=O)n1ccnc1
- max response (CRL-7250): -1.62%
- max response (HEK293): 0.475%
- max response (HaCat [1]): 4.32%
- max response (KB-3-1): 0.152%
- outcome (NIH3T3 [2]): inactive
- outcome (NIH3T3 [3]): inactive
- Potency (C33A): inactive
- outcome (CASKI): inactive
- Potency (Es-2): inactive
- Potency (HeLa): inactive
- Potency (Hek293T): inactive
- Potency (JEG-3): inactive

SMILES: C/C(=C\CCC1(C)C2CC3C(C2)C31C)C(=O)O (centres undefined)
- outcome (CRL-7250): inactive
- outcome (HaCat [1]): inactive
- outcome (KB-3-1): inactive
- outcome (NIH3T3 [2]): inactive
- outcome (HACAT [4]): inactive
- outcome (NIH3T3 [3]): inactive
- Potency (C33A): inactive
- Potency (CAOV3): inactive
- outcome (CASKI): inactive
- Potency (Es-2): inactive
- Potency (HeLa): inactive
- Potency (Hek293T): inactive
- Potency (JEG-3): inactive

SMILES: Nc1nc(COC(=O)c2ccc([N+](=O)[O-])cc2)nc(Nc2ccccc2)n1
- max response (CRL-7250): -7.38%
- max response (HEK293): -16.5%
- max response (HaCat [1]): -9.19%
- max response (KB-3-1): -4.58%
- outcome (NIH3T3 [2]): inactive
- outcome (NIH3T3 [3]): inactive
- Potency (C33A): inactive
- outcome (CASKI): inactive
- Potency (Es-2): inactive
- Potency (HeLa): inactive
- Potency (Hek293T): inactive
- Potency (JEG-3): inactive
